Only some compounds are listed: those with a hit (about 2.8% of all), similar ones and a draw of the others.
GALC G270D up: A Novel Cell-Based Assay to Identify Small Molecules for B -Galactocerebrosidase; Potency, µM (top dose mostly 57.5 µM), actives largely listed as activators; P54803; 0.1% of 45,000 active; 145M-Twi-hGALC-G270D cells (Twitcher mouse brain line with human GALC G270D), HMU-beta-Gal fluorescence, 48 h; AID 1159614, 2016; note: nearly all actives have a fitted effect of over 65% in size
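Mutant human GALC (G270D), stably expressed in a Twitcher mouse brain cell line lacking endogenous GALC, is measured in live-treated cells via 6-hexadecanoylamino-4-methylumbelliferyl-β-galactoside hydrolysis (0.1 mM final, pH 5.2) with fluorescent detection.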
TSG101-PTAP inh: qHTS Validation Assay for Inhibitors of HIV-1 Budding by Blocking the Interaction of PTAP/TSG101: Sytravon Library Screen. Tumor susceptibility gene 101 protein (Homo sapiens), Q99816. Fluorescence polarization, FITC-PTAP peptide/Tsg101, 20 min. Potency, µM (highest dose often 115 µM), most hits filed as inhibitors. 44,000 tested, under 10 active
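Fluorescence polarization binding of Tsg101 binding domain (10 uM final) to FITC-labeled PTAP-motif peptide (50 nM final) in HEPES pH 7.5/NaCl/Tween 20/EDTA/TCEP buffer; 20 min at r.t. Actives by curve class, <25 µM, efficacy <60% inhibition.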
GALK inhibitor: qHTS Assay for Inhibitors of Human Galactokinase (GALK): NCGC Sytravon Library Screen | 44,000 tested, under 10 active | Potency, µM (highest dose often 57.5 µM), most hits filed as inhibitors | AID 1347072, 2019 | recombinant GALK, Kinase-Glo ATP luminescence, 1 h
Target sequence (P51570 whole entry, looked up): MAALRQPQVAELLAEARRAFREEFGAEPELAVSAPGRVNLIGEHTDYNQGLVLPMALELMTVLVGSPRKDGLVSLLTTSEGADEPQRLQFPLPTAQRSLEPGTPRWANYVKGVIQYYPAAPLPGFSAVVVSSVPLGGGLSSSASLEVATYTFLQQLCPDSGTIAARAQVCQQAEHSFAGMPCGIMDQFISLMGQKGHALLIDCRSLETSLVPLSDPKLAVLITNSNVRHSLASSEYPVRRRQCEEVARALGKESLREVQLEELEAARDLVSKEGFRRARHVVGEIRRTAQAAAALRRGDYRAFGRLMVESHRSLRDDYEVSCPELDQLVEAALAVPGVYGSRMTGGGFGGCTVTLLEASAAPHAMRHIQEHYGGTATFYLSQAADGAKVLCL
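Luminescent ATP-depletion readout (Kinase-Glo Plus) after 1 h room-temperature incubation of human GALK (5 nM) with galactose 100 µM and ATP 35 µM, pH 8.0 HEPES/Mg2+ buffer; compounds tested in qHTS format.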
B2AR arrestin ag: qHTS assay of beta-arrestin-biased ligands of beta2-adrenergic receptor: NCGC Sytravon Library Screen. HTLA Tango cells, beta-arrestin recruitment, luciferase luminescence, 18 h. Potency, µM (top dose mostly 46.1 µM), usual class: activators. 44,000 tested, under 10 active
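Tango cells (recombinant beta2-AR, beta-arrestin, tTA-driven luciferase), 1500/well in DMEM 1% FBS, treated 18 h at 37 °C with compounds up to 46 µM; luciferin mix added, luminescence read after 15 min; %activity curves fitted and curve-classed.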
FH mod: Identification of activators of human fumarate hydratase by quantitative high-throughput screening; Potency, µM (highest dose often 79.9 µM), hits mostly inhibitors; Fumarate hydratase, mitochondrial (Homo sapiens), P07954; 0.22% of 54,000 active; FH coupled MDH/diaphorase resazurin fluorescence, 15 min; note: the screen sought activators but most active calls are inhibition curves; nearly all actives have a fitted effect of over 45% in size
DRV1 agonist: qHTS for Agonists of Human Resolvin D1 Receptor DRV1; Probable G-protein coupled receptor 32 (Homo sapiens), O75388; CHO-K1 GPR32 beta-arrestin PathHunter luminescence, 90 min; zero percent set by DMSO-only wells; activation, % at 76.9 µM; 2.5% of 48,000 active; AID 1346428, 2018;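 active = activation of at least 60% and not above a set upper limit, about 1 call in 100 departs from these limits; inconclusive = activation of 40% to 60%, or above that upper limit; inactive = activation under 40%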
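GPR32 activation in stably transfected CHO-K1 cells, detected as beta-arrestin recruitment by enzyme-fragment complementation. Compound exposure: 90 min, 37 °C.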
Numbers stand for hits; i = inactive; ? = inconclusive; nt = no result shown. Unless noted, calls come from the whole dose curve; as a rule, active = well fitted curve in the direction sought with a large enough effect; inconclusive = small, poorly fitted or top-dose-only effect, or another doubt; inactive = no such curve, though single readings can be large; an effect the other way counts as inactive or inconclusive.

SMILES	GALC G270D up	TSG101-PTAP inh	GALK inhibitor	B2AR arrestin ag	FH mod	DRV1 agonist
CCn1nnc2cc(C(=O)Nc3ccc(C)c(Cl)c3)ccc21	i	i	i	i	i	i
Cc1ccc(NS(=O)(=O)c2ccc3nc(-c4ccccc4)[nH]c3c2)c(Cl)c1	i	i	?	i	i	104
COC(=O)c1cc2sc(Cl)cc2n1CC(=O)Nc1cc(OC)cc(OC)c1	i	i	i	i	i	88.5
NC(=O)CSc1nc2ccc(NC(=O)COc3ccccc3)cc2s1	i	i	i	i	i	70
CCOC(=O)c1ccc(NC(=O)c2cc3cc(C)ccc3n2C)cc1	i	i	i	i	i	72
COc1ccccc1-c1cc(C(F)(F)F)nc(S(=O)(=O)CCCC(=O)Nc2cc(OC)c(OC)c(OC)c2)n1	i	i	i	i	i	80.5
CCN(CCCNC(=O)CSc1cc(=O)n(C)c2ccccc12)c1ccccc1	i	i	i	i	i	i
CCn1c(=O)cc(SCC(=O)NCc2ccc(C)cc2)c2ccccc21	i	i	i	i	i	69.3
CCOC(=O)c1c(NC(=O)/C=C/c2ccc(Cl)cc2)sc2c1CCC(C)C2 (centres undefined)	i	i	i	i	i	79
COc1cc(NC(=O)c2nnn(Cc3ccc(F)cc3)c2N)cc(OC)c1	i	i	i	i	i	79.4
C=C(CO)C12OC1C1(C)C(=CC2=O)C(O)C(O)CC1C (centres undefined)	nt	nt	nt	nt	i	nt
CCc1ccc(NC(=O)C2CCN(c3ccc(Sc4ccc(C)cc4)nn3)CC2)cc1	i	i	i	i	i	i
CCCN(CCC)CC(O)Cn1cc(/C=C/C(=O)c2ccc(OCC)cc2)c2ccccc21 (centres undefined)	35µM	i	i	i	i	?
O=C(NCCCc1nc2ccccc2n1Cc1ccc(Cl)cc1Cl)c1ccco1	nt	i	i	i	nt	97
CC(=O)Nc1ccc(-c2nnc(SCC(=O)c3ccc([N+](=O)[O-])cc3)o2)cc1	i	i	i	i	i	64.0
COc1ccc(C)c2sc(N3CCN(C(=O)c4cccc(F)c4)CC3)nc12	i	i	i	i	i	i
CC(=O)c1ccc(O[C@@H]2OC[C@@H](O)[C@H](O)[C@H]2O[C@]2(CO)O[C@H](CO)[C@@H](O)[C@@H]2O)c(O)c1	nt	nt	nt	nt	i	nt
Cc1oc(-c2ccc(Cl)cc2)nc1CN1CCCC(C(=O)NCc2ccccc2)C1 (centres undefined)	i	i	i	i	i	106
Cc1cccc(NS(=O)(=O)c2ccc3nc(-c4ccccc4)[nH]c3c2)c1C	i	i	i	i	i	86
CCOc1ccc(NS(=O)(=O)c2ccc3[nH]cc(C(=O)NCc4ccco4)c(=O)c3c2)cc1	i	i	i	i	i	67
COc1cc(N2CCC(N)CC2)ccc1Nc1ncc(Cl)c(-c2c[nH]c3ccccc23)n1	nt	nt	nt	nt	i	nt
O=C(NC1CCCCC1)c1c[nH]c2ccc(S(=O)(=O)Nc3ccccc3F)cc2c1=O	i	i	i	i	?	101
O=C(COc1ccccc1Cl)Nc1ccc2oc(-c3ccccc3F)nc2c1	i	i	i	i	i	i
COc1cc(C)c(C(=O)O[C@H]2[C@@H](O)[C@H](n3ccc(=O)[nH]c3=O)O[C@@H]2CO)c(OC)c1	nt	nt	nt	nt	i	nt
O=C(CSc1nc2c(c(=O)[nH]1)CCC2)Nc1cc(C(F)(F)F)ccc1Cl	i	i	i	i	i	82.6
SMILES	GALC G270D up	TSG101-PTAP inh	GALK inhibitor	B2AR arrestin ag	FH mod	DRV1 agonist
CCOc1ccccc1N1CC(c2nc3ccccc3n2CCOc2ccc(OC)cc2)CC1=O (centres undefined)	i	i	i	i	?	80
CCc1ccc(NS(=O)(=O)c2ccc3[nH]cc(C(=O)NC4CCCC4)c(=O)c3c2)cc1	i	i	i	i	?	?
Cc1cc(Nc2nc(NC(C)c3ccc(F)cc3)c(C#N)cc2F)n[nH]1 (centres undefined)	nt	nt	nt	nt	i	nt
CC1(C)CC[C@]2(C(=O)O[C@@H]3O[C@H](CO)[C@@H](O)[C@H](O)[C@H]3O)CC[C@]3(C)C(=CCC4[C@@]5(C)C[C@@H](O)[C@H](O)C(CO)(CO)C5CC[C@]43C)C2[C@@H]1O (some centres undefined)	nt	nt	nt	nt	i	nt
CCC(=O)Nc1ccc2nc(SCc3ccc(C)cc3)sc2c1	i	i	i	i	i	86
Cc1ccc(NC(=O)CCS(=O)(=O)c2ccc(Br)s2)c(Br)c1	i	i	i	i	i	71
CC(=O)C1=CCC2C3CCC4CC(O[C@@H]5O[C@H](CO)[C@@H](O[C@@H]6O[C@@H](C)[C@H](O)[C@@H](O)[C@H]6O)[C@H](O)[C@H]5O[C@@H]5O[C@H](CO)[C@@H](O)[C@H](O)[C@H]5O)CCC4(C)C3CCC12C (some centres undefined)	nt	nt	nt	nt	i	nt
Cc1ccccc1-c1nc2cc(NC(=O)Cc3ccc(Cl)cc3)ccc2o1	i	i	i	i	i	118
COc1ccc(C(=O)NCCn2cc(SCC(=O)Nc3ccc4c(c3)OCCO4)c3ccccc32)cc1OC	i	i	i	i	?	i
COc1ccc(NC(=O)CSc2nc(-c3ccco3)cc(C(F)(F)F)n2)cc1	i	i	i	i	i	94.6
COc1ccc2nc3sc(C(=O)NCCc4ccc(Cl)cc4)cc3cc2c1	i	i	i	i	i	i
Cc1onc(-c2c(Cl)cccc2Cl)c1CC(=O)NCc1ccc(OCC(F)(F)F)nc1	nt	nt	nt	nt	i	nt
O=C(CC1(O)C(=O)N(CCc2ccccc2)c2ccc(Br)cc21)c1ccccc1 (centres undefined)	i	i	i	i	i	60
Cc1ccc(C(=O)/C=C/c2ccccc2)s1	nt	nt	nt	nt	i	nt
CCCS(=O)(=O)c1nc(S(=O)(=O)c2ccc(C)cc2)c(N(CC)CC)s1	7.9µM	i	i	i	i	i
Cc1cccc(Oc2ccc3c(c2)Oc2ccccc2NC3=O)c1	i	i	i	i	i	95
CCCCN1CC(c2nc3ccccc3n2CCCCOc2ccccc2C)CC1=O (centres undefined)	i	i	i	i	?	?
